According to the supplement of paper PMC10515830:
Counter-ions that a name gives are not always drawn.

Columns and labels:
Conditions in all cases: 10 µM; exposure time 6 h
[1] = system: Danio rerio larvae (5 dpf); assay: difference in excitability vs DMSO (percentage points); higher = more excitable than DMSO
Procedure, shortened: (§1)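 Library compounds were tested at 10 µM final in 100 µL egg water on wild-type 5 dpf zebrafish larvae in 96-well plates for 6 h, with 48 larvae per compound. After 3 h, plates at 28.5 ℃ were imaged every 6 s during a 3-h run of moving lines and 100 ms, 400Hz tones. Behaviours were quantified by Z-LaP Tracker and reported as the compound mean less the vehicle control mean, in percentage points.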

[2] = system: Danio rerio larvae (5 dpf); assay: difference in startle response vs DMSO (percentage points); higher = stronger startle than DMSO
Procedure, shortened: as §1

[3] = system: Danio rerio larvae (5 dpf); assay: difference in activity during first hour vs DMSO (percentage points); higher = more activity than DMSO
Procedure, shortened: as §1

[4] = system: Danio rerio larvae (5 dpf); assay: difference in habituation to acoustic stimuli vs DMSO (percentage points); higher = more habituation than DMSO
Procedure, shortened: as §1

[5] = system: Danio rerio larvae (5 dpf); assay: difference in combined optomotor response to red, green and blue moving lines vs DMSO (percentage points); higher = stronger optomotor response than DMSO
Procedure, shortened: as §1

Compound	difference in excitability [1]	difference in startle response [2]	difference in activity during first hour [3]	difference in habituation to acoustic stimuli [4]	difference [5]
CC(C[N+](C)(C)C)OC(N)=O (stereo not given) [Bethanechol (chloride)]	1.05	-0.356	-9.77	0.388	-6.5
CCN(CC)CCOc1ccc(C(=C(Cl)c2ccccc2)c2ccccc2)cc1 [Clomiphene (citrate)]	-9.14	5.47	-4.03	-5.11	-16.4
O=C(O[C@H]1CN2CCC1CC2)N1CCc2ccccc2[C@@H]1c1ccccc1 [Solifenacin (succinate)]	3.16	-8.09	25.6	-1.09	1.96
CO[C@H]1/C=C/O[C@@]2(C)Oc3c(C)c(O)c4c(O)c(c5c(nc6cc(C)ccn65)c4c3C2=O)NC(=O)/C(C)=C\C=C\[C@H](C)[C@H](O)[C@@H](C)[C@@H](O)[C@@H](C)[C@H](OC(C)=O)[C@@H]1C [Rifaximin]	-5.63	-5.31	13.2	0.472	0.85
CN(CCOc1ccc(CC2SC(=O)NC2=O)cc1)c1ccccn1 (stereo not given) [Rosiglitazone]	6.79	-7.02	26.9	-12.6	-6.71
COC(=O)C1=C(C)NC(C)=C(C(=O)OC(C)C)C1c1cccc2nonc12 (stereo not given) [Isradipine]	11.7	-10.9	-0.814	-7.82	-17.2
CN(C)[C@@H]1C(O)=C(C(N)=O)C(=O)[C@@]2(O)C(O)=C3C(=O)c4c(O)ccc(Cl)c4[C@@H](O)[C@H]3C[C@@H]12 [Demeclocycline (hydrochloride)]	12.9	-2.29	4.59	7.81	2.94
Cc1ccsc1C(=CCCN1CCC[C@@H](C(=O)O)C1)c1sccc1C [Tiagabine (hydrochloride)]	6.86	2.66	17.9	5.1	-1.64
C[C@@H]1NC(=O)[C@@H](N)CNC(=O)[C@H](C2CCNC(=N)N2)NC(=O)/C(=C/NC(N)=O)NC(=O)[C@H](CNC(=O)CC(N)CCCN)NC1=O.N=C1NCC[C@H]([C@@H]2NC(=O)/C(=C/NC(N)=O)NC(=O)[C@H](CNC(=O)C[C@@H](N)CCCN)NC(=O)[C@H](CO)NC(=O)[C@@H](N)CNC2=O)N1 [Capreomycin (sulfate)]	19.5	3.05	-0.814	2.2	3.54
O=S(=O)(O)CCS [Mesna]	-4.43	2.29	12.8	-1.88	6.5
CN1CCC[C@@H]1Cc1c[nH]c2ccc(CCS(=O)(=O)c3ccccc3)cc12 [Eletriptan]	0.175	-8.65	6.02	-5.47	-0.217
CN1CCC[C@@H]1CCO[C@](C)(c1ccccc1)c1ccc(Cl)cc1 [Clemastine (fumarate)]	26.5	-6.88	-0.468	-2.97	6.17
CC(=O)OCC(CCn1cnc2cnc(N)nc21)COC(C)=O [Famciclovir]	0.306	6.99	-7.41	0.929	4.52
Cc1ccc([C@@H]2O[C@H](CO)[C@@H](O)[C@H](O)[C@H]2O)cc1Cc1ccc(-c2ccc(F)cc2)s1 [Canagliflozin]	1.05	-3.92	3.63	3.27	5.53
C[C@@H](c1ncncc1F)[C@](O)(Cn1cncn1)c1ccc(F)cc1F [Voriconazole]	4.54	3.6	-18.9	3.51	5.07
Cn1cnc([N+](=O)[O-])c1Sc1ncnc2[nH]cnc12 [Azathioprine]	-3.13	3.25	-3.18	4.62	1.19
Cn1c(=O)c2c(ncn2C)n(C)c1=O [Caffeine]	5.33	2.45	2.64	7.15	4.07
CC#CCC(C)[C@H](O)/C=C/[C@@H]1[C@H]2C/C(=C/CCCC(=O)O)C[C@H]2C[C@H]1O (stereo not given in full) [Iloprost]	-3.4	-1.91	1.64	-1.61	1.64
C=CC(=O)Nc1cc(Nc2nccc(-c3cn(C)c4ccccc34)n2)c(OC)cc1N(C)CCN(C)C	8.96	-2.41	-13.4	-6.69	2.87
O=C1Cc2cc(CCN3CCN(c4nsc5ccccc45)CC3)c(Cl)cc2N1 [Ziprasidone (hydrochloride hydrate)]	26.8	5.81	11.2	-6.75	5.5
C#CCC(Cc1cnc2nc(N)nc(N)c2n1)c1ccc(C(=O)N[C@@H](CCC(=O)O)C(=O)O)cc1 (stereo not given in full) [Pralatrexate]	7.8	7.47	0.4	4.28	4.2
OC(c1cc(C(F)(F)F)nc2c(C(F)(F)F)cccc12)C1CCCCN1 (stereo not given) [Mefloquine (hydrochloride)]	20.8	-3.76	-1.02	-0.417	-0.0553
COc1ccc(Cl)cc1C(=O)NCCc1ccc(S(=O)(=O)NC(=O)NC2CCCCC2)cc1 [Glyburide (potassium salt)]	9.95	5.16	10.9	-3.8	7.83
NC(=O)c1cn(Cc2c(F)cccc2F)nn1 [Rufinamide]	3.01	4.27	8.13	0.975	7.5
Nc1nc2c(ncn2COCCO)c(=O)[nH]1 [Acyclovir]	2.27	2.62	-4.23	8.37	-2.63
COc1ccc(C(=O)CC(=O)c2ccc(C(C)(C)C)cc2)cc1 [Avobenzone]	3.84	-2.54	-6.34	4.35	-2.39
Cc1c(O)cccc1C(=O)N[C@@H](CSc1ccccc1)[C@H](O)CN1C[C@H]2CCCC[C@H]2C[C@H]1C(=O)NC(C)(C)C [Nelfinavir (mesylate)]	17.7	0.499	-23	2.82	-10.2
